Compound activity: PubChem BioAssay, several laboratories
TLR9-MyD88 block: TLR9-MyD88 interaction inhibition; 340,000 compounds, 0.21% hits; inhibition, % at 4.98 µM; Q9NR96+Q99836; CHO BLA complementation TLR9-MyD88, CCF4 FRET ratio; AID 504734;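 active means inhibition above the mean over all tested compounds plus 3 SD, cut at about 21% in these data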;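 further: 0% = DMSO only wells and 100% = clavulanate BLA inhibitor control wells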
HTR2A ag: mouse HTR2A agonism via beta-arrestin recruitment | activation, % at 7.6 µM | P35363 | CHO-K1 mHTR2A beta-arrestin complementation, luminescence; percent of 30 µM serotonin response | 360,000 compounds, 0.66% hits;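 active means activation above a run cutoff, the mean activation of all tested compounds plus 3 SD, cut at about 14% in these data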;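 further: 0% = plate median of compound wells and 100% = 30 µM serotonin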
TLR4-MyD88 BLA: blocks binding of human TLR4 to MyD88; O00206+Q99836; HeLa CL3-4 TLR4/MyD88 BLA complementation, FRET ratio; inhibition, % at 8.4 µM; 200,000 compounds, 0.18% hits; AID 861; in the data active means inhibition above about 25%;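 further: 0% = vehicle and 100% = reference inhibitor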
CRFR2-BP antag: antagonists of CRF-binding protein/CRF-R2 receptor complex. HEK293 CRF-R2/CRF-BP, CRF-induced calcium fluorescence. inhibition, % at 11.8 µM. 350,000 compounds, 0.59% hits;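 active means inhibition of the ligand-induced calcium signal above about 50% at the single tested concentration, limit read from the data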
NOD2-RIPK2 inh: blocks binding of human NOD2 to RIPK2; 360,000 compounds, 0.38% hits; AID 624267; O43353; CHO BLA complementation NOD2-RIPK2, CCF4 ratio; inhibition, % at 4.98 µM; in the data active means inhibition above about 21%;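 further: 0% = vehicle only and 100% = reference blocker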
Target sequence (O43353 whole entry, looked up): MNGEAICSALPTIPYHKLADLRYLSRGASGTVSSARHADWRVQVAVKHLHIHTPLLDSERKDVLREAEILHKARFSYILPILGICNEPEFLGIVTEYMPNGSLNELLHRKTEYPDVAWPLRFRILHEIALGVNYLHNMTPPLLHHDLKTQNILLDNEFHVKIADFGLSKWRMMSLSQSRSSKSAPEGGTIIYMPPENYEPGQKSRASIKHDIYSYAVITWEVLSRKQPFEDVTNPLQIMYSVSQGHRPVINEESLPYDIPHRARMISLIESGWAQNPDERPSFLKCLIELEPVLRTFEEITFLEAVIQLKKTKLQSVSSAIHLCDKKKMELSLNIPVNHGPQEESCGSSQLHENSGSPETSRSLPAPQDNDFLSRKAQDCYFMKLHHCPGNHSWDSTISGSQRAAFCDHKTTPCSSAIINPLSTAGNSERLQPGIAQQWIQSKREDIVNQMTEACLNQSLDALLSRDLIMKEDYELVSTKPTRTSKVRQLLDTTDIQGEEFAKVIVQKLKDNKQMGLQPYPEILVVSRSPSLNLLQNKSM
ABHD5 PLIN5 PPI: ABHD5-PLIN5 protein interaction inhibition; AID 602281; Split G. princeps luciferase complementation, luminescence, 4 h; 360,000 compounds, 0.78% hits; inhibition, % at 4 µM;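 active means inhibition above the mean inhibition across every tested compound plus 3 SD, cut at about 22% in these data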;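 further: 0% = DMSO only wells and the 100% control is not disclosed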
TLR9-MyD88 conf: TLR9-MyD88 interaction inhibition, confirmation | shares compounds with TLR9-MyD88 block | CHO TLR9/MyD88 BLA complementation, CCF4 FRET ratio | inhibition, % at 4.98 µM | 680 compounds, 51% hits | AID 540250;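 active means mean inhibition across three repeats above about 21% taken from the earlier screen, limit read from the data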;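 further: blue over green emission ratio reports constitutive TLR9 MyD88 association via BLA complementation; 0% = DMSO vehicle wells and 100% = clavulanate BLA inhibitor wells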
BLA counter-1: beta-lactamase reporter inhibition, counter-screen artifact; shares compounds with TLR9-MyD88 block; inhibition, % at 4.98 µM; AID 540251; CHO-BLA cells, CCF4 FRET ratio, BLA reporter; 680 compounds, 7% hits;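 active means mean inhibition above a 50% cutoff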;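 further: counterscreen of TLR9-MyD88 hits on CMV-driven BLA in CHO-K1 cells; 0% = DMSO alone and 100% = clavulanate blocking BLA; higher means less blue over green ratio so more BLA blockade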
TLR9 CHO tox: CHO cell toxicity counter-screen for TLR9-MyD88 inhibitors. shares compounds with TLR9-MyD88 block. TLR9-MyD88 CHO cells cytotoxicity, luminescence. 680 compounds, 39% hits. inhibition, % at 4.98 µM. AID 588336; in the data active means inhibition above about 11%
ABHD5 PLIN5 conf: ABHD5-PLIN5 interaction inhibition, confirmed. shares compounds with ABHD5 PLIN5 PPI. inhibition, % at 4 µM. AID 651612. 2,200 compounds, 67% hits. biochemical ABHD5-PLIN5 interaction, luminescence; in the data active means inhibition above about 23%;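 further: 0% = DMSO vehicle wells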
HNF4 counter: counter-screen for ABHD5-PLIN5 inhibitors: HNF4 split-luciferase | inhibition, % at 4 µM | shares compounds with ABHD5 PLIN5 PPI | 2,200 compounds, 77% hits | HNF4 dimerization, luminescence, biochemical;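 active means mean inhibition across replicate wells exceeding the computed hit threshold, cut at about 13% in these data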;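 further: light from luciferase halves that rejoin when HNF4 fusion proteins dimerize; 0% = DMSO only wells and the 100% control is not given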
NOD2 RIPK2 conf: confirmation of human NOD2-RIPK2 interaction inhibitors. AID 624370. CHO cells, NOD2-RIPK2 BLA complementation, CCF4 FRET. 1,200 compounds, 70% hits. shares compounds with NOD2-RIPK2 inh. inhibition, % at 4.98 µM;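 active means mean inhibition across replicates above a set limit taken from the earlier primary screen, cut at about 21% in these data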;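 further: 0% = DMSO-only wells and the high end = clavulanate BLA-blocked wells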
BLA counter-2: NOD2-RIPK2 counterscreen BLA reporter activity. shares compounds with NOD2-RIPK2 inh. CHO BLA reporter, CCF4 FRET ratio. inhibition, % at 4.98 µM. 1,200 compounds, 57% hits. AID 624371;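 active means mean inhibition above the low-control mean inhibition plus three low-control SD, cut at about 11% in these data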;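 further: 0% = DMSO only wells and 100% = clavulanate high control wells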
Numbers without * were called inactive; x = no result shown. In the library only some 2.4% were active in any assay of this set; here they are far more common.

SMILES	TLR9-MyD88 block	HTR2A ag	TLR4-MyD88 BLA	CRFR2-BP antag	NOD2-RIPK2 inh	ABHD5 PLIN5 PPI	TLR9-MyD88 conf	BLA counter-1	TLR9 CHO tox	NOD2 RIPK2 conf	BLA counter-2	others
Cc1ncsc1CCOC(=O)c1cccnc1	0.7	-2.0	-7.1	12.8	9.7	0.5	x	x	x	x	x
CC(C)N1CCC1(C)C(=O)Nc1nccc2cccnc12 (stereo not drawn)	x	1.1	x	x	-5.7	-6.4	x	x	x	x	x
O=c1nc2c(O)cccn2c2c1c(=O)[nH]c1ccccc12	21.9*	1.4	10.1	-52.1	29.2*	5.7	8.4	8.3	-1.8	33.3*	27.2*
CCn1c(Cl)c(C=O)s/c1=N\S(=O)(=O)c1ccccc1	48.3*	-9.0	x	38.1	93.5*	48.1*	52.5*	29.2	96.2*	97.9*	38.3*	ABHD5 PLIN5 conf=70.6*;HNF4 counter=105.1*
Cc1ccc(C2C=C(c3ccccc3)Nc3ncnn32)cc1 (stereo not drawn)	36.7*	10.7	x	2.7	47.5*	-6.8	6.0	5.4	3.0	16.2	17.5*
Oc1ccc(C2C=C(c3ccc(F)cc3)Nc3ncnn32)cc1 (stereo not drawn)	39.8*	3.8	x	-5.5	50.5*	4.7	6.8	4.0	-0.4	37.4*	45.6*
O=C(Nc1ccccc1)C1Cc2c(-c3ccco3)ccnc2O1 (stereo not drawn)	x	-0.1	x	x	-10.5	9.5	x	x	x	x	x
COc1ccc(C(CNC(=O)COc2ccccc2C)N2CCCCC2)cc1 (stereo not drawn)	2.4	3.4	x	-7.9	-0.9	7.9	x	x	x	x	x
c1ccc(-c2cc3ccccc3[nH]2)cc1	0.4	-1.9	x	-35.8	-17.8	-19.9	x	x	x	x	x
C1=C(c2ccc(-c3ccccc3)cc2)Nc2ncnn2C1c1ccco1 (stereo not drawn)	27.3*	-2.1	1.0	-177.1	38.8*	-2.6	7.0	1.2	2.4	5.0	2.6
CCc1nc2c(OCc3cccc(Cl)c3)cccn2c1N(C)C(=O)C1CC1	x	1.6	x	x	-4.1	2.9	x	x	x	x	x
CC(C)NC(=O)C1(C)CN(S(C)(=O)=O)CC(=O)N1C1CCCCCC1 (stereo not drawn)	x	-2.5	x	x	-11.5	3.7	x	x	x	x	x
O=C(CN1C(=O)c2cccc3cccc1c23)Nc1ccccc1C(=O)NCc1ccco1	31.7*	-2.2	-3.9	-43.6	23.0*	22.9*	7.9	11.9	3.1	22.0*	22.1*
O=C(c1[nH]c(C(F)(F)F)nc1-c1ccccc1)N1CCN(Cc2c(F)cccc2Cl)CC1	x	1.2	x	x	-4.3	2.0	x	x	x	x	x
COc1cccc(C2=CC(c3ccc(N(C)C)cc3)n3ncnc3N2)c1 (stereo not drawn)	x	x	-3.0	x	x	x	x	x	x	x	x
CCCC(=O)NC1=C(Cl)C(=O)c2ccccc2C1=O	36.6*	-3.6	x	-59.0	70.6*	47.7*	61.4*	6.5	98.9*	90.0*	29.5*	ABHD5 PLIN5 conf=63.8*;HNF4 counter=101.3*
CC(O)(c1ccccc1)c1nc(-c2ccncc2)cs1 (stereo not drawn)	x	1.8	x	x	-1.3	-3.9	x	x	x	x	x
COc1ccc(C2C=C(c3ccc(C)cc3)Nc3ncnn32)cc1 (stereo not drawn)	40.6*	-1.8	19.1	-34.5	51.7*	6.5	-2.1	1.3	-1.0	10.6	10.0
CC(=O)c1ccc(OC2(C)CCN(Cc3cc4ccccc4[nH]3)C2)cc1 (stereo not drawn)	x	-1.3	x	x	10.6	6.9	x	x	x	x	x
CCc1nc2c(OCC(=O)c3ccc(Cl)cc3Cl)cccn2c1N(C=O)Cc1ccccc1	x	5.4	x	x	5.2	3.5	x	x	x	x	x
CCC1(O)C(=O)OCc2c1cc1n(c2=O)Cc2cc3cc(O)ccc3nc2-1 (stereo not drawn)	29.5*	4.2	x	-12.1	26.0*	4.1	18.6	20.5	63.3*	42.4*	33.5*
CCC(=O)Nc1ccc(S(=O)(=O)NC[C@H]2O[C@@H](n3cc(C)c(=O)[nH]c3=O)C[C@@H]2O)cc1	6.6	1.7	x	-13.4	15.2	-5.1	x	x	x	x	x
OCC[C@@H]1C[C@H](O)[C@@H](O)[C@@]2(OCCCc3cc(Cl)ccc32)O1	x	10.0	x	x	3.5	-9.3	x	x	x	x	x
